Assay outcomes: PubChem BioAssay, Sanford-Burnham Center for Chemical Genomics
TWEAK Fn14 block = inhibitors of TWEAK-Fn14 interaction signaling. TWEAK-stimulated Fn14 reporter cells, luciferase luminescence, 8 h. inhibition, % at 10 µM. hit rate 2% among 360,000; in the data active means inhibition above about 50%
CF NFkB inh = inhibitors of cystic fibrosis induced NF-kB; KKLEB NF-kB-GFP reporter, PAF-induced, GFP fluorescence overnight; inhibition, % at 5 µM; AID 588850; hit rate 0.86% among 360,000;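 active means at least 50% inhibition at 5 µM, scaled per plate between neutral and stimulator controls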;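 further: PAF is a Pseudomonas aeruginosa culture filtrate used as stimulus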
HIF-2a inh = blocks HIF-2a reporter activity; 786-0 RCC cells HIF-2a reporter, luciferase luminescence, overnight; hit rate 0.72% among 360,000; inhibition, % at 18.8 µM;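 active means inhibition of the luminescence signal of 40% or more relative to plate controls, in a single-dose primary screen at 18.75 µM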
KKLEB tox = counter-screen for CF NF-kB inhibitors: cytotoxicity. activity change (cytotoxicity), % at 5 µM. KKLEB CF airway cells viability, ATPlite luminescence, overnight; stronger effect = lower value; cells stimulated with P. aeruginosa culture filtrate. hit rate 0.36% among 360,000. AID 602141;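 active means corrected activity change at or below -50% at 5 µM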
TROY signal inh = TROY signaling inhibition. Q293 LMP1-TROYcd NF-kB luciferase reporter, 4 h. inhibition, % at 10 µM. hit rate 0.98% among 360,000. AID 1347056;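 active means compounds whose plate-normalised and pattern-corrected inhibition of the luciferase reporter signal at the single screening dose is 50% or more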
Peg3 prom inh = reduces Peg3 promoter-driven luciferase expression in HeLa; hit rate 1.7% among 360,000; inhibition, % at 20 µM; HeLa PEG-Prom luciferase reporter, luminescence, overnight;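 active means inhibition of at least 50% at 20 µM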
Of the large screens only hits and unclear results are named; the others gave an inactive call; ! = not confirmed by another sample. Sampled rows, rich in hits. Any-hit rate of the full collection: about 3.9%.

CCN(C(=O)CSc1nc(C2CC2)n(-c2ccccc2)n1)C1CCS(=O)(=O)C1 (centres undefined)	none
Cc1ccc(-n2nc(C)c3c(-c4cccs4)c(C#N)c(N)nc32)cc1	Peg3 prom inh 86.4
N#CC1(C#N)CC(C=O)=C(N)C1(C#N)CC(=O)C12CC3CC(CC(C3)C1)C2 (centres undefined)	TWEAK Fn14 block 87, CF NFkB inh 82, KKLEB tox -55
COc1ccc(N=C2NC(=O)/C(=C/c3ccc(O)c(OC)c3)S2)cc1	CF NFkB inh 57.4
CC(C)(C)c1ccc(C(=O)Nc2cnccn2)cc1	TWEAK Fn14 block 61
Cc1cccc(NS(=O)(=O)c2ccc3[nH]c(=O)cc(C(=O)OC(C)C(=O)Nc4ccc([N+](=O)[O-])cc4)c3c2)c1 (centres undefined)	TROY signal inh 51.0
O=C(CSc1ccc(-c2ccccn2)nn1)c1ccccc1	none
Oc1ccc(N=Nc2n[nH]c(-c3ccc(Cl)cc3)n2)cc1	Peg3 prom inh 77.7
COc1cccc(/C=N/NC(=O)CC2C(=O)NN=C2C)c1OC (centres undefined)	none
COC(=O)c1c(C)[nH]c(C(=O)/C=C/c2ccccc2F)c1C	TWEAK Fn14 block 51.2, TROY signal inh 60.5
O=C(Nc1nc(-c2ccccc2)cs1)c1ccc2c(c1)S(=O)(=O)c1ccccc1C2=O	KKLEB tox -57
C=CCc1cccc(/C=N/NC(=O)CCCNc2ccc(C)cc2)c1O	none
Cc1cccc(NC(=O)c2ccc3nccnc3c2)n1	none
O=C1C(=Cc2cn(-c3ccccc3)nc2-c2ccc(OCc3ccc(Cl)cc3)cc2)SC(=S)N1CCS(=O)(=O)O	TWEAK Fn14 block 62
Cc1ccc(C(=O)Nc2ccc3c(c2)CCC3)cc1	TWEAK Fn14 block 71
O=C1[C@H]2[C@@H](c3ccc(F)cc3)N3C(=O)N(c4cccc(Cl)c4)C(=O)[C@@]3(Cc3ccccc3)[C@H]2C(=O)N1C1CCCCC1	none
CCOC(=O)C(C)Oc1nc(Oc2ccccc2)nc(N(C)C)n1 (centres undefined)	TWEAK Fn14 block 50 (no result: TROY signal inh)
CCN(CC)CCNC(=O)c1c(C)n(-c2ccccc2)c2cc(Br)c(OC)cc12	Peg3 prom inh 65
CC(C)c1ccc(NC(=O)Nc2nc(C(N)c3ccccc3Cl)cs2)cc1 (centres undefined)	Peg3 prom inh 88
N#C/C(=C(/O)COC(=O)Cc1c[nH]c2ccccc12)c1nc2ccccc2[nH]1	none
COc1ccc(CC(C(=O)Nc2cccc(F)c2)c2nn[nH]n2)c(OC)c1 (centres undefined)	TWEAK Fn14 block 51, TROY signal inh 65
Cn1cc(CN2CCC(C(=O)Nc3cccc(-c4cccc(F)c4)c3)CC2)cn1	none
CC(=O)N1CCc2cc(S(=O)(=O)N3c4ccccc4CC3C)ccc21 (centres undefined)	none
O=C(CCc1nc2ccccc2c(=O)[nH]1)N1CCCc2ccccc21	none
CCCCCOc1ccc(Br)cc1CSC(=N)N	Peg3 prom inh 104
CC(c1nnc(SCC(=O)Nc2cc([N+](=O)[O-])ccc2F)n1Cc1ccccc1)N(C)C (centres undefined)	none
Cc1cc(C)cc(-n2cc[nH]c2=S)c1	none
CCOC(=O)C1=C(CNCc2ccc(C)cc2)NC(=O)NC1c1ccc(OC)cc1 (centres undefined)	none
COc1ccc(C(=O)O/N=C(\C)c2ccccc2)cc1	TROY signal inh 69
Cc1ccc2oc(NC3=NC4(CCCC4)C4=C(CCCC4=O)N3)nc2c1	TWEAK Fn14 block 51.7
Cc1ccccc1N1C(=O)[C@@H]2Cc3ccccc3CN2C1=O	none
CCOC(=O)c1c(NC(=O)CNCCO)sc(C)c1C	none
COc1ccc(C=C2CCc3ccccc3C2=O)cc1	TWEAK Fn14 block 94, KKLEB tox -52, TROY signal inh 61
CC1CN(CCCCSc2ccc(Cl)cc2)CC(C)O1 (centres undefined)	TWEAK Fn14 block 90
Cc1cc(C)nc(SCCC(=O)Nc2ccccc2)n1	none
O=C1CC(c2ccccc2)=NN1c1ccccc1	TROY signal inh 52
Cc1ccccc1N(Cc1nnc2n1CCCCC2)C(=O)Nc1ccccc1	none
CCc1ccc2c(c1)C(=O)CCC2	none
CC1C(=O)N(Cc2cn(CCC3OCCO3)nn2)CCS(=O)(=O)N1Cc1ccc(-c2ccc(Cl)c(Cl)c2)cc1 (centres undefined)	TWEAK Fn14 block 56.0
Cc1cc(Nc2nc3ccccc3nc2Cl)n(-c2ccc([N+](=O)[O-])cc2)n1	Peg3 prom inh 53
COc1ccc(-n2nc3c(N4CCC(C(=O)NCc5ccco5)CC4)nnc(C)c3c2C)cc1	none
Cc1c(CCC(=O)NCCCC(=O)O)c(=O)oc2cc3oc4c(c3cc12)CCCC4	HIF-2a inh 72
CC(C)(C)OC(=O)N1CCCC1C(=O)NCCc1ccccc1 (centres undefined)	TWEAK Fn14 block 79.3 (no result: TROY signal inh)
Cc1ccccc1NC(=O)CSc1nc2ccccc2c2nc(CCn3cncc3C)nn12	none
CCCN(CCC)S(=O)(=O)c1ccc(C(=O)OCCN2C(=O)c3cccc4c(N5CCOCC5)ccc(c34)C2=O)cc1	none
O=C(NCc1cccnc1)C1CCCN(S(=O)(=O)c2ccc(Cl)cc2)C1 (centres undefined)	none
CC(c1ccccc1)c1nnc(NC(=O)c2ccc3c(c2)OCO3)s1 (centres undefined)	none
O=C1C=CC(=O)N1Cc1ccccc1	CF NFkB inh 76.5, Peg3 prom inh 103.9
CNC(=O)OCc1nc(SSC(C)(C)C)n(C)c1COC(=O)NC	TWEAK Fn14 block 89, CF NFkB inh 78, KKLEB tox -75, Peg3 prom inh 94
Cc1ccc2c(c1)sc(=NC(=O)c1cccs1)n2C	TWEAK Fn14 block 89, KKLEB tox -66, TROY signal inh 59
C[C@@H]1CN([C@@H](C)CO)C(=O)CCCn2nncc2CO[C@H]1CN(C)Cc1ccc2c(c1)OCO2	none
C/C(=N\NC(=O)c1cccnc1)c1ccccc1	none
O=c1[nH]c(CSc2nc3ccccc3o2)nc2c1cnn2-c1ccccc1	Peg3 prom inh 52.7
CCOC(=O)/C=C1\SCC(=O)N1Cc1nnc(-c2ccccc2Br)o1	none
CCN1C(=O)CC(c2ccccc2)N(C2CCCC2)c2nc(Nc3ccc(C(=O)NC4CCN(C)CC4)cc3OC)ncc21 (centres undefined)	Peg3 prom inh 94
COc1ccc(-c2coc3c(C(=O)Nc4ccc(OC)nc4)cccc23)c(C)c1	none
CCOC(=O)N1CCN(C(=O)CSc2ccc(C(F)(F)F)cc2[N+](=O)[O-])CC1	none
O=C(COc1ccc(Cl)cc1)Nc1nc(-c2ccc(S(=O)(=O)N3CCOCC3)cc2)cs1	TWEAK Fn14 block 71
CCCN(CCC)c1nc(Cl)nc(NCCN2CCOCC2)n1	none
O=C(COC(=O)c1cccs1)c1ccc2c(c1)OCCO2	TWEAK Fn14 block 61, TROY signal inh 75
CN(C)S(=O)(=O)N1CCC(Oc2ccc(C(=O)NC3CCOC(C)(C)C3)cc2)CC1 (centres undefined)	none
